Test results: PubChem BioAssay

assay: viability loss of caspase-8 NB7 cells with TRAIL – with/without TRAIL, luminescence panel, confirmation (AID 651596); settings: NB7 neuroblastoma + caspase-8, without TRAIL, NB7 Caspase-8, without TRAIL, mean of runs, at 10 µM

Row | Structure (SMILES) | activity [%]
1 | O=C(CCl)N1c2ccccc2SCC1c1ccccc1 (stereo not given) | 98.9
2 | O=C(COC(=O)c1n[nH]c2ccccc12)NC(=O)NC12CC3CC(CC(C3)C1)C2 | 57
3 | C(=Cc1nc2ccccc2o1)c1ccc2c(c1)OCO2 | 84
4 | O=C1c2cccc3c([N+](=O)[O-])ccc(c23)C(=O)N1c1ccccn1 | 99.4
5 | COc1ccc(/C=C/c2nc3ccccc3c(=O)o2)cc1 | 83.6
6 | Cc1cccc(NS(=O)(=O)c2ccc3c(c2)Cc2cc(S(=O)(=O)Nc4cccc(C)c4C)ccc2-3)c1C | 77.5
7 | CCC(C)c1ccc(-c2cc(C(=O)OCC(=O)Nc3cc(C)on3)c3ccccc3n2)cc1 (stereo not given) | 85.7
8 | O=C(Cn1ncc(Cl)c(Cl)c1=O)Nc1ccc2c(c1)OCO2 | 99.5
9 | Fc1cccc(C2NN=C(c3ccccc3)S2)c1 (stereo not given) | 58.5
10 | CS(=O)(=O)Nc1cccc(NC(=O)C2Cc3c(-c4ccco4)ccnc3O2)c1 (stereo not given) | 27.8
11 | Cc1nc(-c2ccc(C(=O)Nc3ccccc3F)cc2)cs1 | 84.3
12 | N=c1c2c(n(Cc3ccc(Cl)c(Cl)c3)c3c1CCC3)CCCC2 | 60.1
13 | CC(C)(C)C(=O)N1CCc2cc(-c3csc(N)n3)ccc21 | 88.1
14 | O=C(CCN1C(=O)c2ccccc2C1=O)Nc1ccc(-c2nc3ccccc3s2)cc1 | 41.9
15 | O=c1cc(-c2ccccc2)oc2ccc3ccccc3c12 | 90.1
16 | COc1ccc(NC(=O)c2cc(-c3ccncc3)nc3ccc(Br)cc23)cc1OC | 51.5
17 | O=C(Nc1ccccn1)c1ccc2c(c1)OCCO2 | 47.5
18 | CCOc1ccc(/C=C2\CCc3ccccc3C2=O)cc1 | 79.2
19 | O=C(N/N=C/c1cn(-c2ccccc2)nc1-c1cc2ccccc2o1)c1cccnc1 | 50.2
20 | COC(=O)c1ccccc1NC(=O)c1cc(-c2ccc(O)cc2)on1 | 27.9

Row | Structure (SMILES) | activity [%]
21 | Cc1ccccc1C(=O)O/N=C(\N)c1ccncc1 | 76.3
22 | CC(C)(C)c1ccc(-c2noc(CCC(=O)N3CCOCC3)n2)cc1 | 64.2
23 | Brc1ccc(-c2cn3ccccc3n2)s1 | 38.7
24 | N=c1n(CC(=O)c2ccc(Br)s2)c2ccccc2n1Cc1ccccc1 | 20.6
25 | Cc1ccc(-c2cn3c(=O)cc(C)[nH]c3n2)cc1 | 79.5
26 | c1ccc(-c2cn3c4c(sc3n2)CCCC4)cc1 | 94
27 | Cc1cnc(NC(=O)c2ccc(OCC3CCCO3)cc2)s1 (stereo not given) | 94.7
28 | Cc1cc(NC(=O)c2cc3n(n2)C(C(F)(F)F)CC(c2ccco2)N3)no1 (stereo not given) | -14.8
29 | Cc1ccccc1NC(=O)Cc1nc(COC(=O)c2ccc(S(C)(=O)=O)c([N+](=O)[O-])c2)cs1 | 93.9
30 | Nc1nc2ccccc2n1C(=O)c1ccc(F)cc1 | 91
31 | COc1ccc(C2C(C(=O)N3CCC(C)CC3)c3ccccc3C(=O)N2C)cc1 (stereo not given) | 68.5
32 | CCOc1ccc2nc(NC(=O)CN3CCC(n4nnc5cc(C(F)(F)F)ccc54)CC3)sc2c1 | 66.9
33 | CC(C)(C)C1CCc2sc(C(=O)NNC(=O)CCl)cc2C1 (stereo not given) | 95.6
34 | C#CCSc1nnc(-c2ccc(C)cc2)o1 | 93.2
35 | N#Cc1c(/N=C/c2cccs2)sc2c1CCCCC2 | 35.4
36 | CCOC(=O)COc1ccc(-c2nnc(-c3ccccc3)o2)cc1 | 33.8
37 | Nc1nc(N)c2cc(CNc3ccc(Cl)c(Cl)c3)ccc2n1 | 73.4
38 | O=c1[nH]c2ccccc2nc1/C=C/c1ccc(Cl)cc1 | 74.2
39 | CCOC(=O)CSc1nc2cc(C)ccc2cc1C#N | 38.4
40 | CC(=O)n1cc(N(C(=O)CCl)c2ccc([N+](=O)[O-])cc2)c2ccccc21 | 99.3
